Measurements: PubChem BioAssay (NCATS)
Inconclusive results are not listed. Calls of active or inactive are those of the source. The call rests on the fitted dose curve; in most records, active means well fitted inhibition curve with a large enough effect; inconclusive means small, poorly fitted or top-dose-only effect; inactive means flat fitted curve, though single readings scatter.

Molecular target: Lysine-specific demethylase 5B (Homo sapiens) (UniProt Q9UGL1)
Assay: Optimization screen for KDM5B Histone Demethylases FDH coupled qHTS against the LOPAC library (AID 1347166)
Conditions: KDM5B demethylation, FDH-coupled NADH fluorescence (FDH is formaldehyde dehydrogenase); series mostly up to 57.5 µM
In short: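 KDM5BDeltaAP (200nM final) in 50mM HEPES pH 7.5, 0.01% Tween-20 was preincubated with compound for 10 min at room temperature. A substrate mix of 12.5uM H3K4Me3, 25uM a-ketoglutarate, ascorbate, Fe2+, NAD+ and formaldehyde dehydrogenase was then added. NADH fluorescence (340/450 nm) was read initially and after 30 min.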

Sequence of Lysine-specific demethylase 5B (Homo sapiens) (Q9UGL1 whole entry, looked up): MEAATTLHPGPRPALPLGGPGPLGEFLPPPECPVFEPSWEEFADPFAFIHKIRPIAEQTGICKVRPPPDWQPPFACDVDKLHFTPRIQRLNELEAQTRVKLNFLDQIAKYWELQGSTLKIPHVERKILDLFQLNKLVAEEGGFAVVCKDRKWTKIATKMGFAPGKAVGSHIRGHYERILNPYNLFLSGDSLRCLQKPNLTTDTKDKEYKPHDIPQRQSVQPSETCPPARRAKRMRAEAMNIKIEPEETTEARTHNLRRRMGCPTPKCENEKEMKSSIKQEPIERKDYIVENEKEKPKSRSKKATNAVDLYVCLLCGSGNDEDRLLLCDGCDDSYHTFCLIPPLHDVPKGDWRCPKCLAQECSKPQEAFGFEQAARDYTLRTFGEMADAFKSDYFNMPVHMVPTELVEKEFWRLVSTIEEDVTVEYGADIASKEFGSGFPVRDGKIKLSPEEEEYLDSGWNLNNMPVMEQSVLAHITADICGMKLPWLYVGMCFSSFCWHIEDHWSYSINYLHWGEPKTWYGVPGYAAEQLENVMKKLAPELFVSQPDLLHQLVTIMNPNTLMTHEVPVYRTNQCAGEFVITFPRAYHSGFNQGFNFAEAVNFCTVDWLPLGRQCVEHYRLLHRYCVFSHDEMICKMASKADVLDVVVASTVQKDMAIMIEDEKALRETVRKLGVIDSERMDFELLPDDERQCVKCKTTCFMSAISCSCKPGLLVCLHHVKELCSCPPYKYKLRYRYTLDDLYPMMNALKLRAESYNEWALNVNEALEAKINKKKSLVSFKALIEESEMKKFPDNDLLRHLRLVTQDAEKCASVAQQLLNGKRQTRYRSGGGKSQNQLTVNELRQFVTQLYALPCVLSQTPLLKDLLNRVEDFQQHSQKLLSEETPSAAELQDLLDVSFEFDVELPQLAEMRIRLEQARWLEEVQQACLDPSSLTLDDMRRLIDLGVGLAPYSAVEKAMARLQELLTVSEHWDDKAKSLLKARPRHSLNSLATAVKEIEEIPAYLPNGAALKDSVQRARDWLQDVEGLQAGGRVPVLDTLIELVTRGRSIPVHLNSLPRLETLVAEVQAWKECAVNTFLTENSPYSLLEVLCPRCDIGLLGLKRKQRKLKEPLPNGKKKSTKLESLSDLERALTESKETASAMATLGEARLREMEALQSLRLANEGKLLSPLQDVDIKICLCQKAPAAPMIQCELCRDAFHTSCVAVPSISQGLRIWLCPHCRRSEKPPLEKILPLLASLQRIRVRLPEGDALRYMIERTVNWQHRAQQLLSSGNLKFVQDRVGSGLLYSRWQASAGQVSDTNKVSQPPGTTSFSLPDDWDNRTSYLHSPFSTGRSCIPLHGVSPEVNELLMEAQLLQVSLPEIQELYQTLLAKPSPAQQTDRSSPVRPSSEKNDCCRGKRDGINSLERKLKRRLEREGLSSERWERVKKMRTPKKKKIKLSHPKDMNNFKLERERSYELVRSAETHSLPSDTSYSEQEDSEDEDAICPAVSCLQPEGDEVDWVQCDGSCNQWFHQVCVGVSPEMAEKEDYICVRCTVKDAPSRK

Structure (SMILES) | outcome
CCC1(c2ccccc2)C(=O)NCNC1=O | inactive
CS(=O)(=O)Nc1ccc([N+](=O)[O-])cc1Oc1ccccc1 | inactive
CN(C)CCC=C1c2ccccc2C=Cc2ccccc21 | inactive
OCCN1CCN(CCCN2c3ccccc3Sc3ccc(C(F)(F)F)cc32)CC1 | inactive
CCN1CCCC1CNC(=O)c1cc(S(=O)(=O)CC)c(N)cc1OC (stereo unspecified) | inactive
CN1CCC(=C2c3ccccc3CC(=O)c3sccc32)CC1 | inactive
